Screens deposited in PubChem BioAssay by SRMLSC.
Sampled rows, rich in hits. Any-hit rate of the full collection: about 6.8%.
Autofluor 339 = intrinsic fluorescence of library compounds, ex339/em460 – biochemical, MLSMR library, data from DPM-DC assay, artefact control, profiling panel. fluorescence fold increase at 10 µM. compound autofluorescence, ex339/em460 nm, NADH buffer; stronger effect = higher value; 1 = no-compound wells, NADH background. actives 5.5% (n = 65,000). AID 709;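 active = at 10 µM, mean starting fluorescence two-fold or more over control wells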;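 note: signal is the first read of a kinetic run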
Abs 340nm = absorbance at 340 nm; compound absorbance at 340 nm, fold over control; fold change at 10 µM; 65,000 tested, under 10 active; AID 708;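 active = at 10 µM dose, initial 340 nm absorbance at least 2 fold that of control wells; inactive = change under 2 fold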;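 note: initial absorbance extrapolated from kinetic A340 decline of NADH oxidation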
MK inhibit = blocks S. pneumoniae mevalonate kinase. purified MK, PK/LDH-coupled NADH absorbance 340 nm. inhibition, % at 10 µM. actives 0.48% (n = 65,000). AID 555;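 active = ranked among the strongest by inhibition in the single 10 µM screen, a fixed top-ranked set picked for dose follow-up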
DPM-DC inhibit = inhibitors of Streptococcus pneumoniae diphosphomevalonate decarboxylase. calls only at 10 µM. actives 0.49% (n = 65,000). purified DPM-DC, PK/LDH coupled NADH fluorescence;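 active = the 320 compounds with the highest percent inhibition in the single-dose primary screen, excluding strongly autofluorescent ones, cut at about 32% in these data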;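 note: kinetic rate of NADH fluorescence loss reporting ADP formed by the decarboxylase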
NADH coupling = inhibitors of enzymes used to reach an NAD/NADH endpoint; actives 0.02% (n = 65,000); IC50, µM (titrated, usually from 10 µM); coupled PK/LDH NADH assays, four targets;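 active = single-dose screening hits from any of four coupled enzyme assays that gave an IC50 when retested across doses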;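 note: the DPM-DC format reads NADH fluorescence rather than 340 nm absorbance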
PMK inhibit = S. pneumoniae PMK inhibition; AID 539; purified PMK, PK/LDH-coupled NADH absorbance 340 nm; inhibition, % at 10 µM; actives 0.49% (n = 65,000);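 active = top-ranked compounds by inhibition in the single 10 µM screen, taking a fixed number of the strongest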
Each line names hits and unclear results; the compound was inactive in the other large screens; [ ] = remark or other dose.

CCc1ccccc1OCCCCN1CCCC1	MK inhibit 71
O=c1nc(-c2ccccc2)c2ccccc2[nH]1	Autofluor 339 2.7
Cc1cccc(NS(=O)(=O)c2ccccc2)n1	Autofluor 339 2.1 (not shown: DPM-DC inhibit)
COC(=O)C1(S(=O)(=O)c2cccc3nsnc23)CC1	none
Cc1cccc(OCCCCCn2ccnc2)c1	MK inhibit 48
COc1ccc2[nH]cc(C(=O)CN3CCC(C)CC3)c2c1	none
Clc1ccc(-c2nc3nc4ccccc4nc3n2Cc2ccco2)cc1	none
CCn1c(=O)n(CC)c2cc(S(=O)(=O)N3CCOCC3)ccc21	none
O=C1CCCC2=C1C(c1ccco1)Nc1ccc3ccccc3c12 (centres undefined)	Autofluor 339 2.2 (not shown: DPM-DC inhibit)
Cc1cccc(CN(C)CCc2ccccn2)c1	MK inhibit 44
Cc1ccc(C(=O)C2=C(O)C(=O)N(CCCn3ccnc3)C2c2ccc(OC(C)C)cc2)o1 (centres undefined)	none
O=C(NC1CCc2ccccc21)C1CCN(S(=O)(=O)c2ccc(-n3cnnn3)cc2)CC1 (centres undefined)	none
CC1=C(C(=O)N2CCOCC2)C(c2ccccc2F)C2=C(CC(C)(C)CC2=O)N1 (centres undefined)	Autofluor 339 4.8 (not shown: DPM-DC inhibit)
COc1cc(C2C3C(C)N(C)C(=O)N(C)C3N(C)C(=O)N2C)ccc1O (centres undefined)	none
COc1ccc(-c2nc3ccccc3c(=O)n2CCN2CCOCC2)cc1	none
Cc1ccc2cc(CN(CC3CCCO3)S(=O)(=O)c3cccc4nsnc34)c(=O)[nH]c2c1 (centres undefined)	none
Cc1ccc(-n2c(=O)[nH]c3c(C(N)=O)nc(-c4ccc(C)o4)nc32)cc1	Autofluor 339 2.4
COCCCn1c(C)nc2c(c1=O)c1nc3ccccc3nc1n2CCc1ccccc1	Autofluor 339 2.4 (not shown: DPM-DC inhibit)
CCN(CC)CCCNC(=O)c1cc(-c2ccc(Cl)c(Cl)c2)on1	none
CCC(C)(C)NC(=O)CN(C(=O)c1snc(C(N)=O)c1N)c1ccc2c(c1)OCO2	none
COc1cccc(OC)c1C(=O)Nc1ccccc1C(=O)N1CCOCC1	none
Nc1nc(CSc2ncn(-c3ccccc3)n2)cs1	none
Cc1nn2c(N3CCN(c4ccccn4)CC3)cc(C(C)C)nc2c1-c1ccccc1	Autofluor 339 3.1
CCOC(=O)N1C(=O)c2cc(OC)ccc2S1(=O)=O	NADH coupling 19µM, PMK inhibit 29
CCOC(=O)CSc1nc(-c2ccc3c(c2)OCO3)ccc1C#N	Autofluor 339 2.2 (not shown: DPM-DC inhibit)
Cc1ccc(-c2nnc3ccc(SCC(=O)Nc4cc(C)on4)nn23)cc1	Autofluor 339 2.01
CCOC(=O)c1ccc2[nH]c(C)c(CCC(C)=O)c(=O)c2c1	Autofluor 339 2.1 (not shown: DPM-DC inhibit)
Cn1c(NCCCO)nc2c(c1=O)C1(CCCCC1)Cc1ccccc1-2	Autofluor 339 3.8 (not shown: DPM-DC inhibit)
Cc1c(OCC(=O)OC(C)(C)C)ccc2c3c(c(=O)oc12)CCC3	none
Cc1ccc2nc(CCc3nc4ccc(C)cc4o3)oc2c1	none (no result: MK inhibit)
Cc1cc(OCC(=O)NCCO)cc(C)c1Cl	PMK inhibit 26
Cc1ccc2oc(=O)c3cc(C(=O)NCCN4CCN(C)CC4)sc3c2c1	Autofluor 339 2.2 (not shown: DPM-DC inhibit)
O=C(CSc1ccc2nnc(-c3ccccc3)n2n1)N1CCN(c2ccccc2)CC1	none
CCOc1ccc(OCC)c(NC(=O)CN2CCN(c3cccc(C)c3)CC2)c1	MK inhibit 71
Cc1cc(C)c(C#N)c(SCC(=O)Nc2nnc(-c3ccccc3)s2)n1	Autofluor 339 2.12 (not shown: DPM-DC inhibit)
CCCOc1ccc2oc(=O)c3c(c2c1)CCCN3C(=O)CN1CCN(C(=O)c2ccco2)CC1	Autofluor 339 3
COc1ccc(C(=O)N2CCN(Cc3ccccc3C)CC2)cc1OC	none
CN(c1nc2c(c(=O)n(C)c(=O)n2C)n1CC(=O)c1ccccc1)C1CCCCC1	none
Cc1[nH]nc2c1C1(CCOCC1)C(C#N)=C(N)O2	none
CCOC(=O)c1[nH]c2ccccc2c1NC(=O)c1ccc(Br)o1	MK inhibit 54
O=c1cc(Cn2ccnc2)c2cc3c(cc2o1)CCC3	Autofluor 339 2.21
Cc1ccc(NC(=O)C2CCN(S(=O)(=O)c3cccc4cccnc34)CC2)nc1	none
Cc1nc2c(ccc3nc(NC(=O)c4ccc5c(c4)OCCO5)sc32)s1	Autofluor 339 2.38
Cc1cccc(N2C(N)=C(C#N)C(C#N)(C#N)C2c2ccccc2)c1 (centres undefined)	Autofluor 339 2.7
O=C(Nc1ccc(Cl)cc1C(=O)NCC1CCCO1)c1ccco1 (centres undefined)	none
CCCCOc1ccccc1C1C(C(=O)OC)=CN(CC)C=C1C(=O)OC	Autofluor 339 2.2 (not shown: DPM-DC inhibit)
COc1ccc(Nc2oc(-c3cccs3)nc2C#N)cc1	none
COC(=O)c1[nH]c2ccccc2c1NC(=O)Oc1ccccc1	Autofluor 339 2.3
COc1ccccc1NCN1C(=O)CCC1=O	none
CC1(C)NC(=O)N(CC(O)CNC23CC4CC(CC(C4)C2)C3)C1=O (centres undefined)	none
Cc1coc2c(C)c3oc(=O)c4c(c3cc12)CCC4	none
CCN(CC)c1ccc2c(Cl)c(Br)c(=O)oc2c1	none
COc1ccc2cc(CN(CC3COCCO3)S(=O)(=O)c3ccccc3)c(=O)[nH]c2c1 (centres undefined)	none
COC(=O)c1oc2nc(C)cc(C)c2c1N	Autofluor 339 3.9 (not shown: DPM-DC inhibit)
CCn1cc(C(=O)NCc2ccc(C)o2)c2cc(OC)c(OC)cc2c1=O	none
COc1cccc(Nc2nnc(SCn3nnc4ccccc4c3=O)s2)c1	none
CCCOc1ccc2c3c(c(=O)oc2c1)CCCC3	Autofluor 339 3.8 (not shown: DPM-DC inhibit)
CC(C)c1nc(NCC2CCCO2)c(C#N)c2c1COC(C)(C)C2 (centres undefined)	Autofluor 339 2.4, DPM-DC inhibit active[fluoresces]
CCOC(=O)c1sc2nc(N3CCCC3)c3c(c2c1N)CC(C)(C)OC3	Autofluor 339 2.97 (not shown: DPM-DC inhibit)
C=CCNc1nc(N2CCCC2)nc2ccccc12	Autofluor 339 2.7, DPM-DC inhibit active
CCC(C)NC(=O)c1c(-c2cc(Cl)c(OC)c(Cl)c2)noc1C (centres undefined)	none
CCCOc1ccc2c(C)c(CC(=O)OC)c(=O)oc2c1	Autofluor 339 3.7 (not shown: DPM-DC inhibit)
CC1=C(C(=O)OCc2ccccc2)C(c2ccccc2OC(F)F)NC(=O)N1 (centres undefined)	none
CCn1c(Cc2c(C)[nH]c3ccccc23)nnc1SCC(N)=O	none
CCOC(=O)C1CCN(c2c(NCc3ccc(C(=O)NC(C)CC)cc3)c(=O)c2=O)CC1 (centres undefined)	none
CCOC(=O)c1c(NS(C)(=O)=O)sc2c1CCC(C)C2 (centres undefined)	none
C=C(C)COc1ccc2c3c(c(=O)oc2c1OCC(=C)C)CCC3	Autofluor 339 2.1
CCOC(=O)N1CCN(C(=O)c2ccc3nc4ccc(Cl)cc4c(=O)n3c2)CC1	Autofluor 339 4.9 (not shown: DPM-DC inhibit)
O=C(NCCN1CCOCC1)c1ccc(-c2ccccc2)cc1	none
CN(C)S(=O)(=O)Nc1ccc(NS(=O)(=O)N(C)C)c(S(=O)(=O)c2ccccc2)c1	none
CCOc1ccc2[nH]c(=O)c(CN(CCO)C(=O)c3ccccc3F)cc2c1	Autofluor 339 3.04
